We go through 47 sequences from the supplement of paper PMC3545927.

The other results are listed elsewhere or left out. How many sequences the whole screen found active is unknown.

This assay concerns the target furin, P09958. The assay can be described thus: furin cleavage Z-score vs untreated control; higher = more cleavage, active = 3.5 or more, inactive = 1 or less, 8 variable residues between constant flanks. Here is the method: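 Multiplexed peptide-cDNA fusion cleavage assay. 8-mer variable peptides flanked by constant Cys-Ala (N-term) and Ala-Gly-Asn-Ala-Ser-Ala-Ser-Ala (C-term) and conjugated to a cDNA oligonucleotide were bead-immobilised via the N-terminus. They were treated with purified furin at a 1:10 enzyme:substrate ratio in 50 mM HEPES pH 7.5, 1 mM CaCl2, 100 mM NaCl for 7.5, 15 or 30 min. Released cDNA was counted by next-generation sequencing, and log counts versus no-furin controls were lowess-adjusted and converted to robust Z-scores.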

Chain of furin, P09958 (P09958 whole entry, the tested form may be a part): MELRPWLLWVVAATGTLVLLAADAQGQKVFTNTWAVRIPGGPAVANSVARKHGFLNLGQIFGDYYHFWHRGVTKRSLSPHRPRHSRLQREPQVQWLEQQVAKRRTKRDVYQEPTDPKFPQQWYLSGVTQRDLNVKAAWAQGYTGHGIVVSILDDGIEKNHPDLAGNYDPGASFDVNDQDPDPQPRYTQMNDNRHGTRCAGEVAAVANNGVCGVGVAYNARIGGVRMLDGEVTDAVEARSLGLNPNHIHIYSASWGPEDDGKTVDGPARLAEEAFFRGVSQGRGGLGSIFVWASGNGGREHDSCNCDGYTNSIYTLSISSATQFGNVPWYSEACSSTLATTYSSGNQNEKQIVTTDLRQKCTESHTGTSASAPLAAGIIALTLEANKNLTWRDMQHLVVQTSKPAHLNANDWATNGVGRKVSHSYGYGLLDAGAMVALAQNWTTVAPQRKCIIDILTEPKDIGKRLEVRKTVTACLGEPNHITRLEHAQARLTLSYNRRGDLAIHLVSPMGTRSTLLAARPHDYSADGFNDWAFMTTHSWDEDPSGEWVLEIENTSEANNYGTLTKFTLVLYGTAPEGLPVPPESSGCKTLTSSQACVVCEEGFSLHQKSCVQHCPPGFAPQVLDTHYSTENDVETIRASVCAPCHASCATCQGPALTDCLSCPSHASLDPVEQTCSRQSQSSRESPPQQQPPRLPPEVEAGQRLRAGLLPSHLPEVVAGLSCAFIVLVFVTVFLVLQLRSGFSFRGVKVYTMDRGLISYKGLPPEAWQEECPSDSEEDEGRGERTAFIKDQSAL

B1: FS-760 (peptide)
chain: CADSGRKTRSAGNASASA
Regarding B1, the “furin cleavage Z-score” value (7.5 min) was 9.82 (active), the “furin cleavage Z-score” value (15 min) is 12.7 (active) and the “furin cleavage Z-score” value (30 min) was 9.11 (active).

B2: HC855 (peptide)
chain: CARHLIFCHSAGNASASA
As to B2, the “furin cleavage Z-score” value reads like this: (7.5 min) -0.853 (inactive); (15 min) 0.266 (inactive); (30 min) 0.481 (inactive).

B3: FS-955 (peptide)
chain: CARMWRKTRSAGNASASA
Take B3: the “furin cleavage Z-score” value is 13.5 (active) (7.5 min), 13.7 (active) (15 min) and 10.7 (active) (30 min).

B4: FS-2629 (peptide)
chain: CADSGRAYLPAGNASASA
B4: the “furin cleavage Z-score” value (7.5 min) was -0.794 (inactive), the “furin cleavage Z-score” value (15 min) is -0.681 (inactive) and the “furin cleavage Z-score” value (30 min) is -1.79 (inactive).

B5: FS-1396 (peptide)
chain: CARFWRKTRSAGNASASA
Take B5: the “furin cleavage Z-score” value is 13 (active) (7.5 min), 13.8 (active) (15 min) and 10.1 (active) (30 min).

B6: FS-857 (peptide)
chain: CARHMRMTRSAGNASASA
Turning to B6, the “furin cleavage Z-score” value was 13.4 (active) (7.5 min), 13.6 (active) (15 min) and 9.7 (active) (30 min).

B7: HC1183 (peptide)
chain: CARIVGPRTCAGNASASA
Take B7: the “furin cleavage Z-score” value runs as follows: (7.5 min) 0.967 (inactive); (15 min) -0.921 (inactive); (30 min) -0.233 (inactive).

B8: HC2309 (peptide)
chain: CAYVPCHRPSAGNASASA
For B8, the “furin cleavage Z-score” value runs as follows: (7.5 min) 1.57; (15 min) -0.807 (inactive); (30 min) 0.069 (inactive).

B9: HC331 (peptide)
chain: CAPQAILDMIAGNASASA
Regarding B9, the “furin cleavage Z-score” value (7.5 min) is -0.162 (inactive), the “furin cleavage Z-score” value (15 min) is -2.41 (inactive) and the “furin cleavage Z-score” value (30 min) was -1.52 (inactive).

B10: HC551 (peptide)
chain: CAKWVPGAVYAGNASASA
With B10, the “furin cleavage Z-score” value (7.5 min) was -1.17 (inactive), the “furin cleavage Z-score” value (15 min) was -1.76 (inactive) and the “furin cleavage Z-score” value (30 min) was -0.384 (inactive).

B11: HC15 (peptide)
chain: CAMEESSQHLAGNASASA
B11: the “furin cleavage Z-score” value is 0.403 (inactive) (7.5 min), 2.52 (15 min) and 1.06 (30 min).

B12: HC2302 (peptide)
chain: CADQEVVTSTAGNASASA
As to B12, the “furin cleavage Z-score” value (7.5 min) is -0.902 (inactive), the “furin cleavage Z-score” value (15 min) is -1.54 (inactive) and the “furin cleavage Z-score” value (30 min) is -1.12 (inactive).

B13: FS-158 (peptide)
chain: CAFQARLTRSAGNASASA
Consider B13, for which the “furin cleavage Z-score” value (7.5 min) was 10.8 (active), the “furin cleavage Z-score” value (15 min) is 11.5 (active) and the “furin cleavage Z-score” value (30 min) is 9.98 (active).

B14: FS-954 (peptide)
chain: CARMWRKNRSAGNASASA
With B14, the “furin cleavage Z-score” value (7.5 min) is 7.39 (active), the “furin cleavage Z-score” value (15 min) is 10 (active) and the “furin cleavage Z-score” value (30 min) is 7.6 (active).

B15: HC1699 (peptide)
chain: CAMPECSQHLAGNASASA
Consider B15, for which the “furin cleavage Z-score” value is, setting by setting: (7.5 min) -0.692 (inactive); (15 min) -0.28 (inactive); (30 min) -0.904 (inactive).

B16: HC713 (peptide)
chain: CADQDLVGWPAGNASASA
As to B16, the “furin cleavage Z-score” value (7.5 min) is -0.0765 (inactive), the “furin cleavage Z-score” value (15 min) was -0.565 (inactive) and the “furin cleavage Z-score” value (30 min) was 0.238 (inactive).

B17: HC532 (peptide)
chain: CAQAEAALENAGNASASA
As for B17, the “furin cleavage Z-score” value (7.5 min) was 0.288 (inactive), the “furin cleavage Z-score” value (15 min) is -0.4 (inactive) and the “furin cleavage Z-score” value (30 min) is -1.4 (inactive).

B18: HC1281 (peptide)
chain: CAITRVESENAGNASASA
In the case of B18, the “furin cleavage Z-score” value (7.5 min) is -1.51 (inactive), the “furin cleavage Z-score” value (15 min) was -1.29 (inactive) and the “furin cleavage Z-score” value (30 min) is 0.308 (inactive).

B19: FS-2603 (peptide)
chain: CARSKRAAPAAGNASASA
As for B19, the “furin cleavage Z-score” value is, setting by setting: (7.5 min) 11.1 (active); (15 min) 9.91 (active); (30 min) 8.19 (active).

B20: FS-2604 (peptide)
chain: CARSKRALKQAGNASASA
Consider B20, for which the “furin cleavage Z-score” value was 8.45 (active) (7.5 min), 11.8 (active) (15 min) and 8.31 (active) (30 min).

B21: FS-2458 (peptide)
chain: CARSKKDFEAAGNASASA
B21: the “furin cleavage Z-score” value was 0.38 (inactive) (7.5 min), -0.117 (inactive) (15 min) and -0.363 (inactive) (30 min).

B22: FS-1935 (peptide)
chain: CARTKRELENAGNASASA
Take B22: the “furin cleavage Z-score” value is, setting by setting: (7.5 min) 14.2 (active); (15 min) 14.2 (active); (30 min) 11.6 (active).

B23: FS-1690 (peptide)
chain: CARDKRALKQAGNASASA
As to B23, the “furin cleavage Z-score” value was 5.74 (active) (7.5 min), 8.75 (active) (15 min) and 8.98 (active) (30 min).

B24: HC22 (peptide)
chain: CAMEECGQHLAGNASASA
On to B24, for which the “furin cleavage Z-score” value (7.5 min) is 0.622 (inactive), the “furin cleavage Z-score” value (15 min) was 0.186 (inactive) and the “furin cleavage Z-score” value (30 min) was 1.5.

B25: FS-2133 (peptide)
chain: CARDKKSLLQAGNASASA
As to B25, the “furin cleavage Z-score” value (7.5 min) was 0.497 (inactive), the “furin cleavage Z-score” value (15 min) was 0.302 (inactive) and the “furin cleavage Z-score” value (30 min) was -0.611 (inactive).

B26: HC1629 (peptide)
chain: CARAAICGKYAGNASASA
Regarding B26, the “furin cleavage Z-score” value is -0.897 (inactive) (7.5 min), -0.988 (inactive) (15 min) and -0.655 (inactive) (30 min).

B27: FS-1945 (peptide)
chain: CARDKRSALQAGNASASA
On to B27, for which the “furin cleavage Z-score” value was 8.56 (active) (7.5 min), 10.4 (active) (15 min) and 8.42 (active) (30 min).

B28: FS-2807 (peptide)
chain: CARSKRAQTQAGNASASA
On to B28, for which the “furin cleavage Z-score” value is 3.83 (active) (7.5 min), 4.65 (active) (15 min) and 3.76 (active) (30 min).

B29: FS-3170 (peptide)
chain: CARSKRRKYVAGNASASA
In the case of B29, the “furin cleavage Z-score” value was -1.22 (inactive) (7.5 min), -0.271 (inactive) (15 min) and 0.492 (inactive) (30 min).

B30: FS-2652 (peptide)
chain: CARDKRWVKYAGNASASA
Regarding B30, the “furin cleavage Z-score” value reads like this: (7.5 min) 0.63 (inactive); (15 min) 2.15; (30 min) 6.84 (active).

B31: FS-3101 (peptide)
chain: CARSYRYALQAGNASASA
Take B31: the “furin cleavage Z-score” value (7.5 min) is 2.16, the “furin cleavage Z-score” value (15 min) was -0.873 (inactive) and the “furin cleavage Z-score” value (30 min) was -0.277 (inactive).

B32: FS-2808 (peptide)
chain: CARSKRASYVAGNASASA
On to B32, for which the “furin cleavage Z-score” value (7.5 min) is 5.25 (active), the “furin cleavage Z-score” value (15 min) is 9.12 (active) and the “furin cleavage Z-score” value (30 min) was 8.21 (active).

B33: FS-3207 (peptide)
chain: CARSKRREMQAGNASASA
Take B33: the “furin cleavage Z-score” value (7.5 min) is 0.975 (inactive), the “furin cleavage Z-score” value (15 min) is 0.582 (inactive) and the “furin cleavage Z-score” value (30 min) was 0.62 (inactive).

B34: FS-3217 (peptide)
chain: CARDKRLAYSAGNASASA
With B34, the “furin cleavage Z-score” value runs as follows: (7.5 min) -0.235 (inactive); (15 min) -0.255 (inactive); (30 min) 0.271 (inactive).

B35: FS-2304 (peptide)
chain: CARSKRKKEVAGNASASA
Take B35: the “furin cleavage Z-score” value was 1.21 (7.5 min), -0.317 (inactive) (15 min) and -0.337 (inactive) (30 min).

B36: HC1819 (peptide)
chain: CADPMEECSQAGNASASA
With B36, the “furin cleavage Z-score” value by setting is: (7.5 min) 0.273 (inactive); (15 min) -1.88 (inactive); (30 min) -0.65 (inactive).

B37: HC2445 (peptide)
chain: CAELEVPCHRAGNASASA
Take B37: the “furin cleavage Z-score” value (7.5 min) is 0.172 (inactive), the “furin cleavage Z-score” value (15 min) was 0.852 (inactive) and the “furin cleavage Z-score” value (30 min) was 0.435 (inactive).

B38: HC1478 (peptide)
chain: CAMGFSYDTRAGNASASA
Consider B38, for which the “furin cleavage Z-score” value is -0.658 (inactive) (7.5 min), -1.06 (inactive) (15 min) and -0.421 (inactive) (30 min).

B39: HC1866 (peptide)
chain: CATTMCSGSWAGNASASA
B39: the “furin cleavage Z-score” value by setting is: (7.5 min) -0.934 (inactive); (15 min) -1.58 (inactive); (30 min) -0.286 (inactive).

B40: HC2090 (peptide)
chain: CAVVCCSMSVAGNASASA
Turning to B40, the “furin cleavage Z-score” value (7.5 min) was -0.627 (inactive), the “furin cleavage Z-score” value (15 min) is 0.955 (inactive) and the “furin cleavage Z-score” value (30 min) is 1.16.

B41: FS-2205 (peptide)
chain: CARDKRKQRQAGNASASA
In the case of B41, the “furin cleavage Z-score” value by setting is: (7.5 min) 1.77; (15 min) 4.76 (active); (30 min) 3.43.

B42: FS-3084 (peptide)
chain: CARSKRGTEDAGNASASA
As to B42, the “furin cleavage Z-score” value reads like this: (7.5 min) 8.96 (active); (15 min) 9.33 (active); (30 min) 8.39 (active).

B43: FS-2306 (peptide)
chain: CARSKRRDANAGNASASA
As for B43, the “furin cleavage Z-score” value by setting is: (7.5 min) -0.438 (inactive); (15 min) 0.401 (inactive); (30 min) 2.07.

B44: FS-1929 (peptide)
chain: CARSKRIWLDAGNASASA
B44: the “furin cleavage Z-score” value was 0.312 (inactive) (7.5 min), 0.0956 (inactive) (15 min) and 0.362 (inactive) (30 min).

B45: FS-1691 (peptide)
chain: CARDKRKLGAAGNASASA
Consider B45, for which the “furin cleavage Z-score” value by setting is: (7.5 min) -0.964 (inactive); (15 min) 0.648 (inactive); (30 min) 1.45.

B46: FS-2525 (peptide)
chain: CARSKRVLWDAGNASASA
As for B46, the “furin cleavage Z-score” value is -1.38 (inactive) (7.5 min), -1.33 (inactive) (15 min) and -0.22 (inactive) (30 min).

B47: FS-2523 (peptide)
chain: CARSKRALENAGNASASA
Take B47: the “furin cleavage Z-score” value reads like this: (7.5 min) 9.22 (active); (15 min) 11 (active); (30 min) 8.18 (active).
